Source: PubChem BioAssay AID1852 (Sanford-Burnham Center for Chemical Genomics, 2009)
The campaign covered roughly 2,500 compounds. About 1,100 (44%) were called active.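 How the source made its calls: active means inhibition above 50% at 4 µM in the single-point screen; inactive means inhibition of 50% or less.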 The set was probably picked from earlier hits. The list shows a part of the results.

Assay: blockers of TNF-a NF-kB luciferase induction – cell-based, HEK293T NF-kB-Luc, luminescence, selectivity assay for NOD1/NOD2 signaling inhibitor project, primary screen (AID 1852)
Settings: TNF-a induced, 14 h, at 4 µM, hits give high values

SMILES	inhibition
COc1cc(/C=C2/C(=O)NN(c3cccc(Cl)c3)C2=O)cc(Br)c1O	0.8% (inactive)
CCN(CC)c1nc(N2CCOCC2)nc2ccccc12	2% (inactive)
Cc1ccc(S(=O)(=O)c2cc3ccccc3oc2=O)cc1	29.7% (inactive)
N#CC(c1cccc(Cl)c1)c1ccc2c(C(F)(F)F)cc(C(F)(F)F)nc2n1 (configuration not stated)	55.7% (active)
COc1ccc(CNc2ncnc3sccc23)cc1OC	50.2% (active)
COc1ccccc1NC(=O)CSc1nnc(Cc2cccn2C)n1-c1ccc(F)cc1	-5.9% (inactive)
COc1cc(/C=N/NC(=O)c2ccc(COc3cc(C)ccc3C(C)C)cc2)cc(OC)c1O	40.7% (inactive)
CC(=O)Nc1ccc(C(=O)Nc2nc(-c3cc(C)n(Cc4ccccc4)c3C)cs2)cc1	20.1% (inactive)
O=C(/C=C/c1ccc([N+](=O)[O-])s1)N1CCN(c2ccccc2)CC1	10.5% (inactive)
COc1cccc(/C=C2/SC(=S)N(CCCC(=O)Nc3ccc(O)cc3)C2=O)c1	19.5% (inactive)
CC(=O)c1ccc(Nc2nc3ccccc3nc2NS(=O)(=O)c2cccs2)cc1	12.2% (inactive)
Cc1ccc(C)c(N2CCN(C(=O)C34CC5CC(C3)CC(n3nnc(C)n3)(C5)C4)CC2)c1	25.2% (inactive)
Cc1ccc(-n2ncc(Br)c(Br)c2=O)cc1	105% (active)
Cc1cccc(Sc2c(C=O)c3ccccc3n2C)c1	60.5% (active)
CCCCNC(=O)c1sc(=S)n2c1[nH]c(=O)c1ccccc12	69.9% (active)
O=C(O)c1cccc(N/N=C/c2cccc3ccccc23)c1	54.1% (active)
O=C(CN1CCCCCC1)Nc1ccc(Br)cn1	-21.9% (inactive)
O=C(c1ccc(S(=O)(=O)N2CCCCC2)cc1)N1CCN(CCN2C(=O)c3cccc4cccc(c34)C2=O)CC1	31% (inactive)
CC1(c2ccccc2)CC(C)(C)N2C(=O)/C(=C3\SC(=S)NC3=O)c3cccc1c32 (configuration not stated)	84.3% (active)
c1ccc(CN2CCN(c3ncnc4c3[nH]c3ccccc34)CC2)cc1	73.4% (active)
O=C(Nc1ccccc1C(=O)Nc1nnc(C(F)(F)F)s1)c1ccccc1	51% (active)
N#Cc1ccc(Cl)cc1NC(=O)CSc1nc2nc(-c3cccs3)cc(C(F)(F)F)c2c(=O)[nH]1	46.8% (inactive)
Clc1ccc(-c2csc3ncnc(NCCN4CCOCC4)c23)cc1	60.1% (active)

SMILES	inhibition
COc1ccc2ncn(-c3ccccc3)c2c1	53.8% (active)
CN(c1ccccc1)S(=O)(=O)c1cc(C(=O)Nc2nc3ccccc3[nH]2)ccc1Cl	31.3% (inactive)
CCOC(=O)c1sc(NC(=O)CSc2n[nH]c(-c3ccccc3)n2)c(C#N)c1C	38.1% (inactive)
C/C(=N\Nc1ncnc2sc(C)c(C)c12)c1ccccn1	103% (active)
Cc1ccc(Nc2nc(N)nc(CCl)n2)c(C)c1	25.1% (inactive)
COc1cccc(Nc2nc(NCCO)c3ccccc3n2)c1	69.6% (active)
COc1ccccc1C(=O)Nc1nc2ccccc2[nH]1	82.8% (active)
Cc1c(C(C)NC(=O)c2cc(COc3cccc4cnccc34)on2)cnn1C (configuration not stated)	53.8% (active)
NC(=O)c1ccc(N2CCN(S(=O)(=O)c3ccccc3)CC2)c([N+](=O)[O-])c1	5.1% (inactive)
COc1ccc2c(c1)oc(=O)c1ccccc12	-18.4% (inactive)
CN(C(=O)/C=C/c1ccc([N+](=O)[O-])s1)c1ccccc1	37.1% (inactive)
CCN(CC)c1ccc(C(=O)N2CCN(Cc3ccccc3)CC2)cc1	46.5% (inactive)
COc1ccccc1-c1nnc(Sc2nc([N+](=O)[O-])nn2C)o1	54.9% (active)
COc1ccc(Cl)cc1NC(=O)CSc1nnc(Cc2cccn2C)n1-c1ccc(F)cc1	35.1% (inactive)
COc1ccc(C(=O)NC(=C(Cl)Cl)S(=O)(=O)c2ccc(C)cc2)cc1	-46.2% (inactive)
COC(=O)c1ccccc1NC1=C/C(=N\S(=O)(=O)c2cccs2)c2ccccc2C1=O	99.7% (active)
COc1ccc(Cc2noc(CN3CCN(Cc4cccc(Cl)c4)CC3)n2)cc1OC	35.8% (inactive)
O=C(NCc1ccco1)c1sc(=S)n2c1[nH]c(=O)c1ccccc12	54.1% (active)
Cc1nc2ccc(NC(=O)CCS(=O)(=O)c3ccccc3)cc2s1	-1.1% (inactive)
CCOc1ccc(NC(=O)c2ccc(CN3CCc4ccccc4C3)cc2)cc1	3% (inactive)
Cc1[nH]n(-c2ccccc2)c(=O)c1/C=N/NC(=O)c1cccc([N+](=O)[O-])c1	76.8% (active)
COc1ccc(S(=O)(=O)Nc2ccccc2C(=O)Nc2nc(-c3ccc(F)cc3)cs2)cc1OC	81.4% (active)
CCOC(=O)/C=C/C(=O)Nc1ccc(S(=O)(=O)Nc2c(C)cc(C)cc2C)cc1	25.7% (inactive)

SMILES	inhibition
O=C(N/N=C/c1c(O)ccc2ccccc12)c1cccnc1	101% (active)
COc1ccc(-c2cncnc2-c2ccc(OC)cc2O)cc1	79.8% (active)
O=C(CN1C(=O)c2cccnc2Oc2ccc(Cl)cc21)NC1CCCCCC1	25.9% (inactive)
O=C(CCl)N=c1sccn1Cc1cccc2ccccc12	44.1% (inactive)
Cc1cc(C)nc(Sc2ccc([N+](=O)[O-])cc2[N+](=O)[O-])n1	-34.5% (inactive)
Cc1ccc(NC(=O)C2CCCN(c3ncnc4c3nc3n4CCCCC3)C2)nc1 (configuration not stated)	92.6% (active)
Cc1ccc(C(C)NC(=S)NC2CCCCC2)cc1C (configuration not stated)	24.8% (inactive)
CC1CCc2c(sc(NC(=O)CSc3ncn[nH]3)c2C#N)C1 (configuration not stated)	68.2% (active)
CCCCN(CC)c1nc(-c2ccncc2)nc2ccccc12	34.7% (inactive)
O=c1c(C(c2ccccc2)c2c(O)sc3ccccc3c2=O)c(O)sc2ccccc12	77.7% (active)
COc1ccc(NS(=O)(=O)c2ccc(NC(=O)c3ccc(CN4CCOCC4)cc3)cc2)cc1	37.6% (inactive)
COc1cc([N+](=O)[O-])cc(/C=C2/SC(=S)N(Cc3ccccc3)C2=O)c1O	81.1% (active)
Cc1cccc(N2CCN(C(=O)C3CCN(c4ncnc5c4nc4n5CCCCC4)CC3)CC2C)c1 (configuration not stated)	33.7% (inactive)
COCCn1c(C)cc(C(=O)COC(=O)c2cccc(O)c2)c1C	81.1% (active)
COC(=O)c1sc(NC(=O)c2cc(-c3ccccc3)nc3ccccc23)c(C#N)c1C	75.2% (active)
Cc1nn(-c2cccc(Cl)c2)c2nc(C(F)(F)F)[nH]c(=O)c12	58.8% (active)
Cc1conc1NC(c1cccs1)c1ccc2cccnc2c1O (configuration not stated)	14.1% (inactive)
CC(C)CCn1c(Sc2nc3ccccc3o2)nc2c1c(=O)[nH]c(=O)n2C	26.6% (inactive)
O=C(Nc1ccc(N2CCN(C(=O)c3ccco3)CC2)c(Cl)c1)c1cc2ccccc2o1	99.1% (active)
Cc1ccc(/C=N/Nc2ccc(C(=O)O)cc2)s1	44.7% (inactive)
CC1CCCCN1c1ncnc(N)c1[N+](=O)[O-] (configuration not stated)	59.2% (active)
Oc1ccc(N=Nc2ccc3c(c2)OCCO3)c2cccnc12	39.5% (inactive)
O=C(Cc1cc(C(=O)O)c2ccccc2n1)Nc1ccccc1	-8.7% (inactive)

SMILES	inhibition
CC(=O)NC(c1cccc([N+](=O)[O-])c1)c1ccc2cccnc2c1O (configuration not stated)	70.9% (active)
CCSc1nsc(NC(=O)Nc2cccc(F)c2)n1	46.9% (inactive)
CCc1nc2ccccc2c(C(=O)OCC(=O)Nc2cccc(S(=O)(=O)N3CCOCC3)c2)c1C	-0.6% (inactive)
Cc1nc2ccc(NC(=O)c3cc(S(=O)(=O)N(C)c4ccccc4)ccc3Cl)cc2s1	54.6% (active)
COc1cccc(N2CCN(c3ncnc4c3[nH]c3ccc(F)cc34)CC2C)c1 (configuration not stated)	110% (active)
O=C(Nc1ccc(-c2nc3ncccc3o2)cc1)c1ccc([N+](=O)[O-])o1	27.5% (inactive)
COc1cc(CNc2ccc3[nH]c(=O)[nH]c3c2)ccc1OCc1ccccc1Cl	31.1% (inactive)
COc1cc(CNc2ccc3[nH]c(=O)[nH]c3c2)ccc1OCc1cccc(C)c1	44.3% (inactive)
CC(=O)Nc1ccc(S(=O)(=O)NCc2nc(-c3ccccc3C)no2)cc1	-15.1% (inactive)
N#C/C(=N\Nc1cccc(C(F)(F)F)c1)C(=O)c1csc(-c2cccnc2)n1	80.5% (active)
COc1cc2ncnc(NCCc3ccccc3)c2cc1OC	4.6% (inactive)
Cc1c(C#N)c(NC(=O)CCl)n(Cc2ccccc2)c1C	95.9% (active)
Cc1ccnc(OC(C(=O)O)C(OCc2ccccc2)(c2ccc(F)cc2)c2ccc(F)cc2)n1 (configuration not stated)	-7.9% (inactive)
Cc1ccc(C(=O)Nc2ccccc2C(=O)O)cc1S(=O)(=O)Nc1ccccc1	76.6% (active)
CCC(=O)NC(c1ccc(C)cc1)c1cc([N+](=O)[O-])c2cccnc2c1O (configuration not stated)	84.6% (active)
CCN(CC)c1ccc(/C=C/c2cccc[n+]2C)c(OC)c1	66.8% (active)
COc1ccc(CCNC(=S)NC2CCN(Cc3ccccc3)CC2)cc1OC	43.5% (inactive)
O=C(Cc1ccc(Cl)cc1)Nc1ncc([N+](=O)[O-])s1	16.3% (inactive)
Cc1c(Nc2c3ccccc3nc3ccccc23)c(=O)n(-c2ccccc2)n1C	27.4% (inactive)
O=[N+]([O-])c1cc(/C=N/Nc2nc3ccccc3[nH]2)c(O)cc1O	66.5% (active)
O=C(Oc1cc2oc(=O)cc(-c3ccccc3)c2cc1Cl)C1CCCCC1	77.6% (active)
COc1ccc(C(=O)c2ccccc2)c2c(O)ccc(C(=O)c3ccccc3)c12	53.3% (active)
Cn1cnnc1Sc1ccc(/C=C/C(=O)c2ccc(O)cc2)cc1[N+](=O)[O-]	6.7% (inactive)
